Source: paper PMC4336329 (PLoS ONE, 2015)
In all, about 310,000 compounds went through this assay and about 14,000 (4.5%) showed an effect of 50% or more. The effect is printed as a negative number. Shown is part of a subset that was picked to be rich in strong results.
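Note: peak tail current of the secondary pulse compared with the same well before compound.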

The compounds below were run against human ether-à-go-go-related gene (hERG) potassium channel (human, UniProt Q12809) (assay: primary screen, population patch clamp on CHO cells stably expressing hERG; higher = less effect of the substance).
Chain of human ether-à-go-go-related gene (hERG) potassium channel (Q12809 whole entry, looked up): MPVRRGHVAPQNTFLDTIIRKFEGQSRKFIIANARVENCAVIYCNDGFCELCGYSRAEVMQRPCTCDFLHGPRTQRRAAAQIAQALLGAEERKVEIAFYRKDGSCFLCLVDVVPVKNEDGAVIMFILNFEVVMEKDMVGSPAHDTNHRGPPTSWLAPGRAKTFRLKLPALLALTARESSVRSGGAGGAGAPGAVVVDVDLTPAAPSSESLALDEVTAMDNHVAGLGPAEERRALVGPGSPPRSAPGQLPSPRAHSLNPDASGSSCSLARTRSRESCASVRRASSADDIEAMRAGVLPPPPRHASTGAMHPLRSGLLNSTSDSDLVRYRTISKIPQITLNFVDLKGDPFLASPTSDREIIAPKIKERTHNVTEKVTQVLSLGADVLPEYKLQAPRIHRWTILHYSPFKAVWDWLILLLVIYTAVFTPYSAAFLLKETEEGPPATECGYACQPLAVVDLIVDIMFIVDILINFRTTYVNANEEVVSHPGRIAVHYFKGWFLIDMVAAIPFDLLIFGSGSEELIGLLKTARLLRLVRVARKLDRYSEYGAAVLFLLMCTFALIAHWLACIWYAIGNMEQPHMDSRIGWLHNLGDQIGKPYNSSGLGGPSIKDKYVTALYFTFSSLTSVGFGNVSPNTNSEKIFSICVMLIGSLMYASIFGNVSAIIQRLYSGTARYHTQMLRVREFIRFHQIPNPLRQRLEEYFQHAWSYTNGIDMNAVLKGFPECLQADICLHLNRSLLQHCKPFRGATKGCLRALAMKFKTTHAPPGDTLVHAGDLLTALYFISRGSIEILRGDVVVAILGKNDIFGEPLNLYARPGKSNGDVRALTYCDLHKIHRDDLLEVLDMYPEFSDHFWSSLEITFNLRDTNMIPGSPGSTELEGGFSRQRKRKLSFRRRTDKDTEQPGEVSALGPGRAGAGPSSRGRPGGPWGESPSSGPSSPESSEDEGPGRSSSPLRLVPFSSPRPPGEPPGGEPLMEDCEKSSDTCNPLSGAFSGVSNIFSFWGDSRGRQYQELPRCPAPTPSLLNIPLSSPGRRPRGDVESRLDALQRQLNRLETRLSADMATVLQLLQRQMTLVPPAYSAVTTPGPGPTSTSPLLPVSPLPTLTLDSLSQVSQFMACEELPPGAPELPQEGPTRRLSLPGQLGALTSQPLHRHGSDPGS
CC(=O)N1CN2CN(C(C)=O)CC(C(=O)c3ccccc3)(C2)C1 was tested, and the “hERG current change (%, negative = inhibition) at 10uM” value was 11%. For Cc1cc(N2CCN(c3ccc([N+](=O)[O-])c4cccnc34)CC2)c2ccccc2n1, the “hERG current change (%, negative = inhibition) at 10uM” value was -64.3%. CC1CCCCN1CCCNC(=O)C1CCN(c2nc3ccccc3o2)CC1 (stereo not shown) was tested, and the “hERG current change (%, negative = inhibition) at 10uM” value was -1.61%. With CCN(CC)CCC(C)OC(c1ccccc1)c1ccccc1.O=C(O)CC(O)(CC(=O)O)C(=O)O (stereo not shown) the “hERG current change (%, negative = inhibition) at 10uM” value was -52.2%. With OC1CCCN(CC(O)COc2ccc(-c3ccccc3)cc2)C1 (stereo not shown) the “hERG current change (%, negative = inhibition) at 10uM” value was -52.9%. With Cc1ccc(C(=O)c2c3ccc(C(F)(F)F)cc3nn2CCC(N)=O)cc1 the “hERG current change (%, negative = inhibition) at 10uM” value was -5.81%. O=C(CN1CCOCC1)N/N=C/c1ccc(-c2cccc(Cl)c2Cl)o1 was tested, and the “hERG current change (%, negative = inhibition) at 10uM” value was -73.4%. O=C(Nc1ccc(N2CCN(C(=O)c3ccco3)CC2)c(Cl)c1)c1c(F)c(F)c(F)c(F)c1F was tested, and the “hERG current change (%, negative = inhibition) at 10uM” value was -32.1%. With CC(=O)Nc1ccc(NC(=O)c2c(-c3ccccc3Cl)noc2C)cc1 the “hERG current change (%, negative = inhibition) at 10uM” value was 5.89%. O=C(NCc1ccc(Cl)cc1)C1=Cc2cc(Cl)ccc2OC1 was tested, and the “hERG current change (%, negative = inhibition) at 10uM” value was -10.2%. Cc1csc(NC(=O)CSc2nncn2C)n1 was tested, and the “hERG current change (%, negative = inhibition) at 10uM” value was 19%. With CN(CCC#N)CC(=O)Nc1ccc(S(N)(=O)=O)cc1 the “hERG current change (%, negative = inhibition) at 10uM” value was 13.3%. In the case of COCCN(C(=O)Nc1ccc(OC)cc1OC)C1CCN(C(C)=O)CC1, the “hERG current change (%, negative = inhibition) at 10uM” value is reported as 7.58%. COCCNCCCCOc1ccc(Br)cc1C.O=C(O)C(=O)O was tested, and the “hERG current change (%, negative = inhibition) at 10uM” value was -36.7%. COc1ccc(C)cc1NC(=O)C(NCC(O)c1ccccc1)c1ccccc1.O=C(O)C(=O)O (stereo not shown) was tested, and the “hERG current change (%, negative = inhibition) at 10uM” value was -21.7%. With COc1ccc(OCC(=O)N2CCN(Cc3ccc(SC)cc3)CC2)cc1.O=C(O)C(=O)O the “hERG current change (%, negative = inhibition) at 10uM” value was -50.9%. In the case of Cc1ccc(Cl)cc1NC(=S)N(CCCN1CCN(C)CC1)Cc1cccs1, the “hERG current change (%, negative = inhibition) at 10uM” value is reported as -61.7%. In the case of CCOP(=O)(OCC)c1nc(-c2ccccc2)oc1N1CCCCC1, the “hERG current change (%, negative = inhibition) at 10uM” value is reported as 4.4%. For CCc1c(C#N)sc(C(N)=O)c1CC, the “hERG current change (%, negative = inhibition) at 10uM” value was 13.3%. COc1ccc(N2CCN(C(=O)c3ccc(CS(=O)(=O)c4ccc(OC)cc4)o3)CC2)cc1 was tested, and the “hERG current change (%, negative = inhibition) at 10uM” value was -64.7%. COc1ccc(C(=O)Nc2ccc(Nc3ccccc3)cc2)cc1[N+](=O)[O-] was tested, and the “hERG current change (%, negative = inhibition) at 10uM” value was -37%. In the case of COc1ccccc1CCc1nnc(CCC(=O)N(C)Cc2cccc3cnccc23)o1, the “hERG current change (%, negative = inhibition) at 10uM” value is reported as -35.3%. NC(=O)c1c(NC(=O)c2cccnc2)sc2c1CCCC2 was tested, and the “hERG current change (%, negative = inhibition) at 10uM” value was 17.5%. For O=C(CCO)c1ccc(O)cc1, the “hERG current change (%, negative = inhibition) at 10uM” value was 10.6%. With O=C(CN1CCOCC1)c1ccc2cc[nH]c2c1 the “hERG current change (%, negative = inhibition) at 10uM” value was 8.82%. In the case of O=C1CCCc2ccccc2N1Cc1cccc(Cl)c1, the “hERG current change (%, negative = inhibition) at 10uM” value is reported as -16.3%. CCn1c(=S)ccc2ccc(OC)cc21 was tested, and the “hERG current change (%, negative = inhibition) at 10uM” value was -0.453%. For CCn1c(COc2ccc(=O)n(-c3ccccc3)n2)n[nH]c1=S, the “hERG current change (%, negative = inhibition) at 10uM” value was 23.3%. In the case of CCN1CCN(c2ccc(NC(=O)c3ccco3)cc2Cl)CC1, the “hERG current change (%, negative = inhibition) at 10uM” value is reported as -4.06%. COC(=O)C(NC(=O)CSc1nc(N)cc(=O)[nH]1)c1ccccc1 (stereo not shown) was tested, and the “hERG current change (%, negative = inhibition) at 10uM” value was 18.3%. With COc1ccc(C(C(=O)NC2CCCCC2)N(C(=O)c2ccco2)c2ccccc2C(C)=O)cc1OC (stereo not shown) the “hERG current change (%, negative = inhibition) at 10uM” value was 9.15%. Cc1ncoc1C(=O)N1CCc2c([nH]c3ccccc23)C1C(C)(C)C (stereo not shown) was tested, and the “hERG current change (%, negative = inhibition) at 10uM” value was -65.3%. In the case of CC(C)[C@H](NC(=O)c1c(F)cccc1F)C(=O)N1CCN(c2ccc(F)cc2)CC1, the “hERG current change (%, negative = inhibition) at 10uM” value is reported as -54.2%. CCN1CCN(CC(=O)N2CCCC(C(=O)c3ccc(Oc4ccccc4)cc3)C2)CC1 (stereo not shown) was tested, and the “hERG current change (%, negative = inhibition) at 10uM” value was -52.7%. For CCOC(=O)N1CCN(CC(O)COc2ccccc2C(C)C)CC1.Cl (stereo not shown), the “hERG current change (%, negative = inhibition) at 10uM” value was -8.87%. For CCSc1ccc2nnc(-c3cccc(F)c3)n2n1, the “hERG current change (%, negative = inhibition) at 10uM” value was -33.6%. With C=C(C)Cn1c(=O)c2c(nc3n2CCCN3Cc2ccccc2)n(C)c1=O the “hERG current change (%, negative = inhibition) at 10uM” value was -17.9%. In the case of Cc1ccc(S(=O)(=O)N(C)C)cc1-n1c(SCC(=O)Nc2ccc(F)cc2Cl)nc2ccccc2c1=O, the “hERG current change (%, negative = inhibition) at 10uM” value is reported as 0.00438%. In the case of COc1ccc(C(=O)NCC(=O)OC2CCCCC2=O)cc1 (stereo not shown), the “hERG current change (%, negative = inhibition) at 10uM” value is reported as -13.5%. For O=C(NCCC(=O)N1CCC2(CC1)NCCc1[nH]cnc12)c1cccc(Br)c1, the “hERG current change (%, negative = inhibition) at 10uM” value was 1.5%. For COc1cccc(CNC(=O)CN2C(=O)COc3ccc(S(=O)(=O)N4CCCCCC4)cc32)c1, the “hERG current change (%, negative = inhibition) at 10uM” value was 24.8%. With Cc1cc(NC(=O)C2CC(=O)N(c3ccccc3Cl)C2)no1 (stereo not shown) the “hERG current change (%, negative = inhibition) at 10uM” value was 14.6%. For COc1ccc(CCNCc2ccccc2N2CCCC2)cc1.O=C(O)C(=O)O, the “hERG current change (%, negative = inhibition) at 10uM” value was -41.8%. With O=C(c1cc(C2CC2)nn1-c1ccccc1)N1CCN(Cc2c(F)cccc2Cl)CC1 the “hERG current change (%, negative = inhibition) at 10uM” value was -36.6%. For CC(C)(C)CC(C)(C)NC(=O)c1ccc2snnc2c1, the “hERG current change (%, negative = inhibition) at 10uM” value was -13.6%. With COc1ccc(C(=O)NC2CC2)cc1OC1CCN(Cc2cnn(C)c2)CC1 the “hERG current change (%, negative = inhibition) at 10uM” value was -32.7%. O=C(O)CSCC(=O)Nc1cccc(C(F)(F)F)c1 was tested, and the “hERG current change (%, negative = inhibition) at 10uM” value was -6.67%. With O=C(O)c1ccc(Br)c(S(=O)(=O)N2CCCC2)c1 the “hERG current change (%, negative = inhibition) at 10uM” value was 9.91%. In the case of O=C(COc1ccccc1)Nc1nc2cc3c(cc2s1)OCCO3, the “hERG current change (%, negative = inhibition) at 10uM” value is reported as 7.49%. Cc1cccc(NC(=O)C2CCC(CNC(=O)[C@@H]3Cc4ccccc4CN3)CC2)c1 (stereo partly shown) was tested, and the “hERG current change (%, negative = inhibition) at 10uM” value was -2.36%. For O=C(NCCc1nc2ccccc2[nH]1)/C(=C/c1ccc2c(c1)OCO2)NC(=O)c1ccc(Cl)cc1Cl, the “hERG current change (%, negative = inhibition) at 10uM” value was -76.3%. For COc1ccc(CC(=O)Nc2c3c(nn2-c2cccc(C)c2C)CS(=O)(=O)C3)cc1, the “hERG current change (%, negative = inhibition) at 10uM” value was -24.5%. With COc1ccc(CCNC(=O)C(=O)NCc2cccs2)cc1OC the “hERG current change (%, negative = inhibition) at 10uM” value was 8.95%. With CNC(=S)Nc1cc(Cl)ccc1Oc1ccccc1 the “hERG current change (%, negative = inhibition) at 10uM” value was -6.86%. CC(C)=CCN1CCN(CC#Cc2ccccc2)CC1CCO (stereo not shown) was tested, and the “hERG current change (%, negative = inhibition) at 10uM” value was -13%.
